Bioassay records as filed in PubChem.
TDP1 cell noCPT = qHTS for Inhibitors of human tyrosyl-DNA phosphodiesterase 1 (TDP1): qHTS in cells in absence of CPT | Potency, µM (highest dose often 46.2 µM), hits mostly inhibitors | hit rate 15% among 420,000 | DT40 Tdp1-/- hTDP1 cells, no CPT, ATP luminescence, 48 h | AID 686978, 2013; further: nearly all actives have a fitted effect of over 55% in size
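Readout: luminescence from CellTiter-Glo after 30 min in the dark at RT. Cells: DT40 Tdp1-/- with stable hTDP1, 400/well. Exposure: compounds alone, ≥48 hr, 37 °C.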
Six1-Eya2 blk = inhibitors of human Six1/Eya2 interaction. AlphaScreen GST-Six1/His-Eya2 binding, biochemical; hits give low values. activity change, % (no concentration beside the values). hit rate 0.56% among 360,000; in the data active means activity change below about -65%; inconclusive means mostly about -30% to -63%
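Homogeneous AlphaScreen proximity assay pairing GST-Six1 with His-tagged Eya2 (added as 5X mix: 250 nM and 500 nM) in 50 mM Tris pH 8.0, 300 mM NaCl, 1 mM TCEP. Glutathione donor and nickel acceptor beads; 1 h, 37 °C, dark.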
TDP1 inh = blocks human tyrosyl-DNA phosphodiesterase 1. Q9NUW8. recombinant TDP1, AlphaScreen DNA substrate cleavage. Potency, µM (top dose mostly 130 µM), actives largely listed as inhibitors. hit rate 0.28% among 350,000; further: nearly all actives have a fitted effect of over 40% in size
Target sequence (Q9NUW8 whole entry, looked up): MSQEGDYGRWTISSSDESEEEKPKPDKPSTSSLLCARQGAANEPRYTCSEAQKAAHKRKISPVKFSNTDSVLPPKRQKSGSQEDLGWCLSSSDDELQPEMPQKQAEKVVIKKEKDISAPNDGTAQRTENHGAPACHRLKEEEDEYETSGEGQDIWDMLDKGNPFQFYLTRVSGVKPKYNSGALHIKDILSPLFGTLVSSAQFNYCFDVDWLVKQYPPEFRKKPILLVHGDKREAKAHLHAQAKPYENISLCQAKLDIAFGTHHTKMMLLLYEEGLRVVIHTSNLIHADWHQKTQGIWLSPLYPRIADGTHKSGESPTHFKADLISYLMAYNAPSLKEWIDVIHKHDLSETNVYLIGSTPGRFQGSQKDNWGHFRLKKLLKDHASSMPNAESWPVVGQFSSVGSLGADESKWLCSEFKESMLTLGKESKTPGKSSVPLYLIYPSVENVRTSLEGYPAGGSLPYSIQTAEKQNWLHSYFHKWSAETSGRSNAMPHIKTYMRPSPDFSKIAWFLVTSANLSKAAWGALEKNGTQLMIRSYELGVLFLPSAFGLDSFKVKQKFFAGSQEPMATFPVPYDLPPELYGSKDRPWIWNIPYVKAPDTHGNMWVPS
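Signal: AlphaScreen proximity between streptavidin donor and anti-FITC acceptor beads on intact substrate. Reaction: Tdp1 1 nM, substrate 15 nM final, 5 min RT after 15 min compound preincubation.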
CtBP-E1A blk = blocks the CtBP interaction with E1A | activity change, % (test concentration not listed) | AlphaScreen GST-E1A/His-CtBP binding, 1536-well; hits give low values | hit rate 0.49% among 340,000; in the data active means activity change below about -65%; inconclusive means mostly about -30% to -63%
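Homogeneous bead-based format: GST-tagged E1A captured on glutathione donor beads, His-tagged CtBP on nickel acceptor beads; compounds precede bead addition by 2 h at 37 °C.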
TDP1 cell CPT = growth inhibition of DT40 Tdp1-/-;hTDP1 cells with camptothecin (screen for TDP1 inhibitors); hit rate 12% among 420,000; chicken DT40 Tdp1-/-;hTDP1 cells + 20 nM CPT, ATP luminescence, 48 h; AID 686979; Potency, µM (highest dose often 46.2 µM), usual class: inhibitors; further: nearly all actives have a fitted effect of over 55% in size
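Chicken DT40 Tdp1-/- cells stably complemented with human TDP1 were seeded at 400 cells/well in medium containing 20 nM camptothecin, exposed to pin-transferred compounds, and grown at 37 °C for at least 48 hr. Viability was read as ATP luminescence.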
IL1B secr inh = inflammasome signaling inhibition, IL-1 beta readout. THP-1 LPS/ATP IL-1B secretion, AlphaLISA, 16 h; hits give low values. activity change, % at 57.5 µM. hit rate 4.7% among 360,000. AID 743279; in the data active means activity change below about -50%; inconclusive means mostly about -30% to -49%
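Secreted IL-1B measured by AlphaLISA bead assay after 16 h compound exposure of THP-1 cells; compounds (final up to 57.5 uM) added 1 h before LPS (250 ng/mL) and ATP (1.25 mM) stimulation; lower signal means less secretion.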
A number is an active result; 0 = inactive; ? = inconclusive; - = no result given; [ ] = another dose, or the depositor's remark. Only some compounds are listed: those with a hit (about 18% of all), similar ones and a draw of the others. Unless noted, the call rests on the fitted dose curve; in most records, active means well fitted curve in the direction sought with a large enough effect; inconclusive means small, poorly fitted or top-dose-only effect, or another doubt; inactive means no such curve, though single readings can be large; an effect the other way counts as inactive or inconclusive.

SMILES	TDP1 cell noCPT	Six1-Eya2 blk	TDP1 inh	CtBP-E1A blk	TDP1 cell CPT	IL1B secr inh
COc1cc2nc(SCC(=O)Nc3cccc(C)c3)n3nc(CCn4c(C)nc5ccccc54)nc3c2cc1OC	2.59µM	-	0	-	2.59µM	-
O=C(NC1CCCC1)C(c1ccc(F)cc1)N(Cc1ccccc1Cl)C(=O)CCl (centres undefined)	3.26µM	0	0	0	5.8µM	-90.9
Cc1ccccc1OCC(=O)Nc1ccccc1C(=O)NC1CC1	21µM	0	0[0.505 µM]	0	?	0
CCc1nc2cccnc2n1-c1ccc(CC(=O)O)cc1	0	0	-	0	0	0
COc1ccc(C(=O)NC2CCCN(Cc3ccc(Cl)cc3)C2)c(OC)c1 (centres undefined)	12µM	0	-	0	16µM	0
COCc1cc(Sc2ccc(Br)cc2)nc(-c2ccccc2)n1	?	0	-	0	0	0
CCSc1nnc(SCC(=O)c2c(N)n(C)c(=O)n(C)c2=O)s1	23.1µM	0	-	0	?	0
COc1cc(C2C3C(=O)N(c4ccccc4)C(=O)C3ON2c2ccccc2)cc(OC)c1OC (centres undefined)	0	0	0	0	0	0
COc1cccc(NC(=O)CSc2ccc3nnc(-c4cccnc4)n3n2)c1	0	0	0	?	0	0
CCOC(=O)C(C)Sc1nnc(NC(=O)c2ccc(C)c([N+](=O)[O-])c2)s1 (centres undefined)	0	0	0	0	0	0
O=C(CC1C(=O)NC2CCCCC2N1C(=O)c1ccc([N+](=O)[O-])cc1)Nc1ccccc1 (centres undefined)	16µM	0	0	-	?	0
Cc1c(Cl)cccc1-n1c(SCC(=O)N2CCC(C(=O)O)CC2)nnc1-c1ccncc1	0	0	0	-	0	0
S=C(Nc1ccc(Cl)cc1)c1nc2ccccc2[nH]1	?	-73	0	?	?	0
O=C1c2oc3ccccc3c(=O)c2C(c2ccccc2F)N1Cc1ccc2c(c1)OCO2 (centres undefined)	?	-	0	-	0	-
CC(NC(=O)CSc1nc2sc3c(c2c(=O)n1-c1ccccc1)CCCC3)c1ccccc1 (centres undefined)	?	0	0	0	6.5µM	0
CC(C)C[C@H](NC(=O)OCC1c2ccccc2-c2ccccc21)C(=O)O	0	0	-	0	0	0
COC(=O)/C(=C\c1cc(OC)c(OC)c(OC)c1)c1nc2ccccc2[nH]1	16µM	0	0	0	?	-99
Cc1ccc(C2Nc3cc(C)c(C)cc3-n3c(-c4ccccc4)c4c(=O)n(C)c(=O)n(C)c4c32)o1 (centres undefined)	9.2µM	-	0	-	7.31µM	-
COc1ccc(C2=NC(C(F)(F)F)(C(F)(F)F)c3c(n(C)c(=O)n(C)c3=O)N2)cc1	18µM	0	0	0	15µM	0
CCC(=O)N1CCCc2cc(S(=O)(=O)N3CCN(c4ncccn4)CC3)ccc21	?	0	0	0	14.6µM	0
CC[n+]1c(C)cc2c(sc3ccccc32)c1C	2.9µM	0	0	0	12µM	0
Cc1ccc(Cl)cc1N(C)C(=O)c1cc2ccc3cccnc3c2[nH]1	8.2µM	-	0	-	6.51µM	-
CC[N+](C)(C)CCN(Cc1ccc(Cl)cc1)c1ccccn1	9.2µM	0	0	0	18.4µM	0
Cc1ccc(-n2ncc(C(=O)NC3CCN(Cc4ccccc4)CC3)c2C2CCN(C(=O)OC(C)(C)C)CC2)cc1C	15µM	-	0	-	21µM	-
NC(=S)N/N=C/c1c[nH]c2ccccc12	0	0	0	0	0	0
SMILES	TDP1 cell noCPT	Six1-Eya2 blk	TDP1 inh	CtBP-E1A blk	TDP1 cell CPT	IL1B secr inh
COc1cccc(-n2c(-c3ccco3)nc3c(cnn3-c3ccc(C)cc3)c2=O)c1	14.6µM	-	0	-	14.6µM	-
CC(C)c1ccc(N2C(=O)CC(Sc3nc4ccccc4o3)C2=O)cc1 (centres undefined)	5.8µM	0	0	0	4.6µM	0
O=C(OCc1cc(=O)oc2cc(O)ccc12)c1cc(S(=O)(=O)N2CCOCC2)ccc1F	0	0	0[0.505 µM]	0	0	-103
O=C(NC(Cc1cn(Cc2ccccc2)cn1)C(=O)O)OCC1c2ccccc2-c2ccccc21 (centres undefined)	13µM	?	-	?	14.6µM	0
Cc1cccc(NC(=O)C2CCCN(c3nnc(-n4c(C)ccc4C)s3)C2)c1C (centres undefined)	15µM	-	0	-	15µM	-
COc1ccccc1-n1cnc2c(c1=O)c1nc3ccccc3nc1n2CCc1ccccc1	16µM	0	0	0	21µM	0
O=C(N/N=C\c1ccc(OCC(=O)N2CCCC2)cc1)C(=O)Nc1ccccc1F	0	0	0	0	0	0
COc1ccc(C(=O)Cn2c(N3CCCCC3)nc3c2c(=O)n(C)c(=O)n3C)cc1OC	0	0	-	0	0	0
CCOc1ccc(NC(=S)NCCCN2CCN(C3CCCCC3)CC2)cc1	?	0	0	0	0	0
CCC(=O)N1CCc2cc(S(=O)(=O)NCCC(=O)Nc3ccc(C)cc3C)ccc21	23µM	-	0	-	?	-
COc1cc(OC)cc(C(=O)NCc2n[nH]c(=S)n2-c2ccccc2)c1	0	0	0	0	0	0
Cc1ccc(-c2csc3ncnc(N4CCc5ccccc5C4)c23)cc1	21µM	0	0	0	?	0
CC(=O)NCCc1nc2ccccc2n1CCOc1ccccc1	0	0	0	0	0	0
O=C(O)c1ccc2c3c(cccc13)C(=O)N(c1ccccc1)C2=O	0	0	-	0	0	0
CCc1ccc(CNCCNC(=O)c2ccco2)cc1	0	0	-	0	0	0
Cc1ccc(NC(=O)c2c(C)oc3ccc(O)c(CN4CCCC4)c23)c(C)c1	?	-	0	-	?	-
COc1ccc2sc3ccccc3c(=O)c2c1	0	0	-	0	0	0
COc1ccccc1NOC(=O)CCOc1ccccc1	0	0	-	0	0	0
CCN1CCN(c2ncc(C(=O)N3CCN(c4ccccc4OC)CC3)c3ccccc23)CC1	?	0	-	0	0	0
Cc1ccc(S(=O)(=O)N2CCCCC2)cc1NC(=O)c1ccc2c(c1)OCO2	?	0	0	0	?	0
CCOC(=O)c1cnc2ccc(Cl)cc2c1Nc1ccc(S(=O)(=O)Nc2ncccn2)cc1	0	0	0	0	0	0
COc1ccc(/C=C/C(=O)NC(C)C)cc1Br	0	0	0	0	0	0
